The values below come from PubChem BioAssay (Tox21).

Records with an inconclusive call do not appear. The source made the active and inactive calls. Unless noted, calls follow the shape of the full dose curve.

Test [1] has as its target Peroxisome proliferator-activated receptor delta (Homo sapiens) (UniProt Q03181). The experiment in a line: qHTS assay to identify small molecule agonists of the peroxisome proliferator-activated receptor delta (PPARd) signaling pathway (AID 743212). The gist of the method: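 HEK293H UAS-bla reporter cells, human PPARd system; compounds delivered in DMSO after 5 h plating, then at 37 C. Beta-lactamase FRET read, 2 h RT substrate step.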

Test [2] in a line: qHTS assay to identify small molecule antagonists of the peroxisome proliferator-activated receptor delta (PPARd) signaling pathway - cell viability counter screen (AID 743213; active = well fitted curve in the direction sought with a large enough effect in the repeat runs; an effect the other way counts as inactive or inconclusive; also: nearly all actives have a fitted effect of over 50% in size). The method in brief:
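Cytotoxicity counter screen: CellTiter-Glo luminescence read 30 min after addition, in the same wells as the reporter assay. There, PPARd UAS-bla HEK293H cells (3000/well) were treated 17 h at 37 C with compound and 300 nM L165041.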

The target in test [3] is Bile acid receptor (Homo sapiens) (UniProt Q96RI1). The experiment in a line: qHTS assay to identify small molecule antagonists of the farnesoid-X-receptor (FXR) signaling pathway (AID 743217; active = well fitted inhibition curve with a large enough effect in the signal ratio in the repeat runs, not every such curve was filed as active; the % refers to the signal ratio). The method in brief: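 Beta-lactamase reporter under UAS control in HEK 293T cells; compound exposure 16 h at 37 °C in the presence of chenodeoxycholic acid (50 uM final); signal from B/G FRET substrate after 2 h at room temperature.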
Chain of Bile acid receptor (Homo sapiens) (Q96RI1 whole entry, looked up): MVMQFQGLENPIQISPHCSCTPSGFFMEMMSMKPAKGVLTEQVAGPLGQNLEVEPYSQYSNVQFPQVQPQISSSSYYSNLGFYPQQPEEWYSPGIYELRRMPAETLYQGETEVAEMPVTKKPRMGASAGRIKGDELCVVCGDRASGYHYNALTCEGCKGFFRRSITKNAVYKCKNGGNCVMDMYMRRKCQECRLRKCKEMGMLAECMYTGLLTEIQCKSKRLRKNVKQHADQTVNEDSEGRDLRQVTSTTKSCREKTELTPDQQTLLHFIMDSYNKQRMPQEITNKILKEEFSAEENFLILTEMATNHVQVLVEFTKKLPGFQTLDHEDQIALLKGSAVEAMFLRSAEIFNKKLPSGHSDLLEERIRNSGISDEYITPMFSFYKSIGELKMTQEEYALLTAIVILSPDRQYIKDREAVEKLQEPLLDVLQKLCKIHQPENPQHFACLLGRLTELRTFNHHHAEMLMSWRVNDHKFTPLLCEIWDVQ
A general note: Quantitative high-throughput screening tests each substance at several concentrations.

Test [4] has the same target. In words: qHTS assay to identify small molecule agonists of the farnesoid-X-receptor (FXR) signaling pathway (AID 743220; active = well fitted activation curve with a large enough effect in the signal ratio in the repeat runs, not every such curve was filed as active; the % refers to the signal ratio). The gist of the method:
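Beta-lactamase reporter under UAS control in GeneBLAzer FXR HEK 293T cells (5000/well) measured with LiveBLAzer FRET substrate after 2 h at room temperature. Compound exposure lasted 16 h at 37C.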

Test [5] can be described thus: qHTS assay to identify small molecule antagonists of the farnesoid-X-receptor (FXR) signaling pathway - cell viability counter screen (AID 743221; active = well fitted cell-killing curve with a large enough effect in the repeat runs, not every such curve was filed as active; also: nearly all actives have a fitted effect of over 50% in size). The gist of the method:
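GeneBLAzer FXR-UAS-bla HEK 293T cells, compound plus chenodeoxycholic acid (50 uM final), 16 h at 37 C. CellTiter-Glo added to the same wells after the beta-lactamase read; luminescence read after 30 min at room temperature as viability.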

The target in test [6] is Vitamin D3 receptor (Homo sapiens) (UniProt P11473). In words: qHTS assay to identify small molecule agonists of the vitamin D receptor (VDR) signaling pathway (AID 743222). The gist of the method:
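Agonist activity measured in VDR-bla reporter cells. Exposure 16 h, 37C, 5% CO2; detection by B/G FRET substrate, 2 h RT.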

A short description of test [7]: qHTS assay to identify small molecule antagonists of the vitamin D receptor (VDR) signaling pathway - cell viability counter screen (AID 743225; active = well fitted curve in the direction sought with a large enough effect in the repeat runs; an effect the other way counts as inactive or inconclusive; also: nearly all actives have a fitted effect of over 50% in size). The method in brief:
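VDR-UAS-bla HEK 293T cells were plated and incubated 4 h at 37C, then dosed with compound plus 3 nM (final) 1-alpha,25-dihydroxyvitamin D3 for 16 h. After the 2 h beta-lactamase read, viability in the same wells was read as CellTiter-Glo luminescence after 30 min at room temperature.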

Test [8] in a line: qHTS assay to identify small molecule agonists of the NFkB signaling pathway - cell viability counter screen (AID 1159515). Also: series mostly up to about 61 µM; nearly all actives have a fitted effect of over 55% in size. The gist of the method: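 Viability in NFkB-bla ME-180 cells was measured by CellTiter-Glo luminescence, 30 min room temperature, in wells already treated 5 hr with compounds and read for reporter FRET.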
The nature of test [9]: qHTS assay to identify small molecule agonists of the endoplasmic reticulum stress response signaling pathway (AID 1159516; active = well fitted activation curve with a large enough effect in the signal ratio in the repeat runs, not every such curve was filed as active; the % refers to the signal ratio). The method in brief:
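ER stress element reporter (bla) in HeLa. 1,500 cells/well, overnight attachment; 5 hr compound; 2 hr RT substrate; dual-emission fluorescence.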

Test [10] in a line: qHTS assay to identify small molecule agonists of the endoplasmic reticulum stress response signaling pathway - cell viability counter screen (AID 1159517).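 Also: HeLa cells carrying an ER stress response element beta-lactamase reporter; series mostly up to about 61 µM; nearly all actives have a fitted effect of over 50% in size.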 The gist of the method: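 Cells, HeLa ESRE-bla; density, 1,500/well; dosing, 5 hr at 37 C, 5% CO2; readout, CellTiter-Glo luminescence after 30 min RT.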
The nature of test [11]: qHTS assay to identify small molecule antagonists of the retinoid-related orphan receptor gamma (ROR-gamma) signaling pathway - cell viability counter screen (AID 1159520; active = well fitted curve in the direction sought with a large enough effect in the repeat runs; an effect the other way counts as inactive or inconclusive; also: nearly all actives have a fitted effect of over 50% in size). The method in brief: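 Cytotoxicity was read from cellular ATP (CellTiter-Glo luminescence) after 16 hr at 37 C with 1 uM doxycycline induction. The inducer was added 2 hr after compound transfer to Tet-on ROR gamma CHO cells.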

The target of test [12] is Nuclear receptor ROR-gamma (Homo sapiens) (UniProt P51449). In words: qHTS assay to identify small molecule antagonists of the retinoid-related orphan receptor gamma (ROR-gamma) signaling pathway (AID 1159521; active = well fitted curve in the direction sought with a large enough effect in the repeat runs; an effect the other way counts as inactive or inconclusive; also: nearly all actives have a fitted effect of over 50% in size; also: potency is read from the fitted curve at half-maximal effect). The gist of the method: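 Tet-on ROR-gamma CHO cells with ROR response element-luciferase reporter; compounds added 2 hr before 1 uM doxycycline induction, then 16 hr at 37 C. Antagonism scored as decreased ONE-Glo luminescence.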

A short description of test [13]: qHTS assay to identify small molecule agonists of the AP-1 signaling pathway - cell viability counter screen (AID 1159525). Also: nearly all actives have a fitted effect of over 55% in size. The method in brief:
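Luminescent ATP readout (Cell Titer Glo, 30 min RT), normalised to DMSO and tetra n-octyl ammonium bromide controls. Cells were ME-180 AP-1-bla in 0.5% dialyzed FBS Opti-MEM, with a 5 h, 37 °C compound exposure.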

The nature of test [14]: qHTS assay to identify small molecule agonists of the AP-1 signaling pathway (AID 1159526).
The target in test [15] is Retinoic acid receptor RXR-alpha (Homo sapiens) (UniProt P19793). The experiment in a line: qHTS assay to identify small molecule agonists of the RXR signaling pathway (AID 1159527). Also: nearly all actives have a fitted effect of over 35% in size. The method in brief:
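GeneBLAzer RXR-alpha-UAS-bla HEK 293T cells in 2% charcoal-stripped FBS medium were exposed to compounds for 16 hr at 37 C in agonist mode. Beta-lactamase reporter read as 460/530 nm FRET ratio after 2 hr substrate loading.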

Test [16] is described as follows: qHTS assay to identify small molecule agonists of the peroxisome proliferator-activated receptor delta (PPARd) signaling pathway - cell viability counter screen (AID 743211; active = well fitted curve in the direction sought with a large enough effect in the repeat runs; an effect the other way counts as inactive or inconclusive; also: nearly all actives have a fitted effect of over 55% in size). The gist of the method: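 PPARd-bla HEK293H cells (3000/well) were pre-incubated 5 h at 37 C, then exposed to compound for 17 h at 37 C. After 2 h with LiveBLAzer substrate, CellTiter-Glo was added to the same wells; luminescence read after 30 min at room temperature.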

The target of test [17] is Peroxisome proliferator-activated receptor delta (Homo sapiens) (UniProt Q03181). In words: qHTS assay to identify small molecule antagonists of the peroxisome proliferator-activated receptor delta (PPARd) signaling pathway (AID 743215; active = well fitted inhibition curve with a large enough effect in the signal ratio in the repeat runs, not every such curve was filed as active; the % refers to the signal ratio;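 also: cells stimulated with agonist L165041 at 300 nM final during compound exposure; series mostly up to about 62 µM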). The gist of the method:
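Antagonist-mode beta-lactamase reporter screen: HEK293H cells with UAS-bla under PPARd control, stimulated by 300 nM L165041 (final) alongside test compound for 17 h at 37 C, then FRET fluorescence after 2 h substrate incubation.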

A short description of test [18]: qHTS assay to identify small molecule agonists of the vitamin D receptor (VDR) signaling pathway - cell viability counter screen (AID 743224; active = well fitted curve in the direction sought with a large enough effect in the repeat runs; an effect the other way counts as inactive or inconclusive). The method in brief:
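VDR-bla cell line, quantitative HTS format; 16 h compound incubation (37C, 5% CO2); ATP-based CellTiter-Glo luminescence measured in the reporter assay wells.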

Test [19] can be described thus: qHTS assay to identify small molecule agonists of the farnesoid-X-receptor (FXR) signaling pathway - cell viability counter screen (AID 743218; active = well fitted curve in the direction sought with a large enough effect in the repeat runs; an effect the other way counts as inactive or inconclusive; also: nearly all actives have a fitted effect of over 45% in size). The method in brief:
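In GeneBLAzer FXR-UAS-bla HEK 293T cells, compounds act for 16 h at 37 C. Cell viability is then scored in the reporter wells by CellTiter-Glo, 30 min at RT, luminescence.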

For test [20], the target named is Vitamin D3 receptor (Homo sapiens) (UniProt P11473). In words: qHTS assay to identify small molecule antagonists of the vitamin D receptor (VDR) signaling pathway (AID 743223; active = well fitted inhibition curve with a large enough effect in the signal ratio in the repeat runs, not every such curve was filed as active; the % refers to the signal ratio). The method in brief: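 VDR-bla cells were treated with compound plus 3 nM final 1alpha,25-dihydroxyvitamin D3 for 16 h at 37C. Beta-lactamase reporter read by B/G FRET substrate fluorescence after 2 h at room temperature. qHTS format.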
Chain of Vitamin D3 receptor (Homo sapiens) (P11473 whole entry, looked up): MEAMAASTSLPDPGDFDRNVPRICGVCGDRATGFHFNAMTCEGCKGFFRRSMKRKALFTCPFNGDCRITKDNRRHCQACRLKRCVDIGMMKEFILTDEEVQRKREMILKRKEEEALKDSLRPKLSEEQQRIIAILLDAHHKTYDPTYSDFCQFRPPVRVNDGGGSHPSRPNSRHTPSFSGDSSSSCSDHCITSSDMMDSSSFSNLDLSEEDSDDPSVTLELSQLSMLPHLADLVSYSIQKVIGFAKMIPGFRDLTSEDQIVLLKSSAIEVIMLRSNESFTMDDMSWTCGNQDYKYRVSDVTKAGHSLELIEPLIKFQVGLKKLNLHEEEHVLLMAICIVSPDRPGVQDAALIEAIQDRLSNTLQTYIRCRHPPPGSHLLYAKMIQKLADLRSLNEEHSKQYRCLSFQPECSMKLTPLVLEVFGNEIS

Chain of Peroxisome proliferator-activated receptor delta (Homo sapiens) (Q03181 whole entry, looked up): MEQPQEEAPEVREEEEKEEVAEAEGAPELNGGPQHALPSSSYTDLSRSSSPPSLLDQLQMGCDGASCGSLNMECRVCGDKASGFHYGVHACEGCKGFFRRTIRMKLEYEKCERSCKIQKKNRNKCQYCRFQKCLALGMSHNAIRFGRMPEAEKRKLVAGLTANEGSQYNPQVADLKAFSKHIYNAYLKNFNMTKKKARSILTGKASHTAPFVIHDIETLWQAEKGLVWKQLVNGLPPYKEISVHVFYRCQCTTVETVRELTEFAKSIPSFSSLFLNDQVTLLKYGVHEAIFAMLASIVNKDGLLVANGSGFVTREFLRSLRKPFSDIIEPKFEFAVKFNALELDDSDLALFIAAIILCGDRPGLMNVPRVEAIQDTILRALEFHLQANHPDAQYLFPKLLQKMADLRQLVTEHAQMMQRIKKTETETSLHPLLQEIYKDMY
Chain of Retinoic acid receptor RXR-alpha (Homo sapiens) (P19793 whole entry, looked up): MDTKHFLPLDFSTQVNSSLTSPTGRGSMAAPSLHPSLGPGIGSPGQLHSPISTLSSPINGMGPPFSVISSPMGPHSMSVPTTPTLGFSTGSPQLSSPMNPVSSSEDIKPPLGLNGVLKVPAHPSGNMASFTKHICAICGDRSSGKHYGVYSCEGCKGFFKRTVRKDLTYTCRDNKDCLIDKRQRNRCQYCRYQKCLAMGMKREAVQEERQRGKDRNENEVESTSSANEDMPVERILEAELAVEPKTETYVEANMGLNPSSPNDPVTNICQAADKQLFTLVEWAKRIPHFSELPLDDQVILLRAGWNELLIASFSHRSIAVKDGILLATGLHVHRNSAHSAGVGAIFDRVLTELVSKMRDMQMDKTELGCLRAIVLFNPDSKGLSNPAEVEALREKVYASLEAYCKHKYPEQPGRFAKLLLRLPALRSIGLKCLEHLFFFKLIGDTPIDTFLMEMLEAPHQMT

On to `O=C1Nc2ccc(Cl)cc2C(c2ccccc2)=NC1O` (centres undefined), for which the Potency entry in test [1], in test [2], in test [3], in test [4], in test [5] and in test [7] was “inactive” throughout. Moreover, the Potency result in [8], in [9], in test [10], in test [11], in test [12] and in test [13] was “inactive” in each case. For the same compound, the Potency result in test [15] is “inactive”. Also, the outcome in test [6] and in test [14] was inactive.
Take `O=P(OCCCl)(OCCCl)OCCCl`: the Potency result in [16], in test [1], in [2], in [17], in test [3] and in [4] was “inactive” in each case. In addition, the Potency entry in [5], in [18], in [7], in [8], in test [9] and in test [10] was “inactive” in each case. Moreover, the Potency entry in test [11], in test [12], in [13] and in test [15] was “inactive” throughout. Also, the call in test [6] and in test [14] was inactive.
Regarding `CCOS(=O)(=O)OCC`, the Potency result in [16], in test [1], in [2], in test [5], in [7] and in test [8] was “inactive” in each case. Also, the Potency result in [9], in [10], in test [11], in test [12], in test [13] and in test [15] was “inactive” each time. Besides, the call in test [6] and in test [14] was inactive.
Regarding `O=C1CCCO1`, the Potency entry in test [16], in test [1], in test [2], in test [17], in test [3] and in test [19] was “inactive” in each case. The Potency result in test [4], in test [5], in test [18], in [7], in test [8] and in test [9] was “inactive” in each case. The Potency result in [10], in test [11], in test [12] and in test [13] was “inactive” in each case. For the same compound, the compound was called inactive in [6] and in [14].
As to `CC1CC(=O)O1` (centres undefined), the Potency result in test [16], in test [1], in [2], in [17], in test [3] and in test [19] was “inactive” throughout. The Potency result in [4], in test [5], in test [18], in test [7], in [8] and in [9] was “inactive” each time. The Potency entry in [10], in test [11], in test [12] and in test [13] was “inactive” throughout. Also, the result in test [6] and in test [14] was inactive.
With `Cc1ccc([N+](=O)[O-])cc1`, the Potency entry in test [16], in [1], in [2], in test [19], in test [5] and in test [20] was “inactive” in each case. Further, the Potency entry in test [18], in test [7], in test [8], in [9], in test [10] and in [11] was “inactive” each time. Also, the Potency result in [12], in test [13] and in test [15] was “inactive” throughout. The result in test [6] and in test [14] was inactive.
Turning to `CC1(C)C(C(=O)OC(C#N)c2cccc(Oc3ccccc3)c2)C1(C)C` (centres undefined), the Potency result in [16], in test [1], in test [2], in test [17], in test [19] and in test [4] was “inactive” each time. The Potency result in [5], in test [20], in test [18], in test [7], in test [8] and in test [9] was “inactive” each time. Further, the Potency result in [10], in test [11] and in test [13] was “inactive” each time. Moreover, the result in test [6] and in [14] was inactive. The Potency in [12] is 48.9 µM (active).
Take `CS(=O)(=O)NC(=O)c1cc(Oc2ccc(C(F)(F)F)cc2Cl)ccc1[N+](=O)[O-]`: the Potency entry in [16], in [2], in test [3], in test [4], in test [5] and in [18] was “inactive” in each case. Also, the Potency result in test [7], in test [8], in test [9], in test [10], in test [11] and in test [12] was “inactive” each time. For the same compound, the Potency result in test [13] and in [15] was “inactive” in each case. For the same compound, the outcome in test [6] and in [14] was inactive.
